Several values for one entry are separate records, joined by “and”; a condition that tells them apart may be missing. Equal values may be shown once. About 1,200 (0.39%) of roughly 310,000 compounds were called active. The rule behind the calls is not given here. The list is a sample of the results. Results with a measured potency or affinity are listed apart.
These compounds were tested against Large T antigen (Simian virus 40) (UniProt P03070) (assay: SV40 large T antigen inhibitors, biochemical (AID 1903)). Conditions: SV40 large T antigen ATPase/helicase inhibition assay; at 20 µM; stronger effect = higher value.
Chain of Large T antigen (Simian virus 40) (P03070 whole entry, looked up): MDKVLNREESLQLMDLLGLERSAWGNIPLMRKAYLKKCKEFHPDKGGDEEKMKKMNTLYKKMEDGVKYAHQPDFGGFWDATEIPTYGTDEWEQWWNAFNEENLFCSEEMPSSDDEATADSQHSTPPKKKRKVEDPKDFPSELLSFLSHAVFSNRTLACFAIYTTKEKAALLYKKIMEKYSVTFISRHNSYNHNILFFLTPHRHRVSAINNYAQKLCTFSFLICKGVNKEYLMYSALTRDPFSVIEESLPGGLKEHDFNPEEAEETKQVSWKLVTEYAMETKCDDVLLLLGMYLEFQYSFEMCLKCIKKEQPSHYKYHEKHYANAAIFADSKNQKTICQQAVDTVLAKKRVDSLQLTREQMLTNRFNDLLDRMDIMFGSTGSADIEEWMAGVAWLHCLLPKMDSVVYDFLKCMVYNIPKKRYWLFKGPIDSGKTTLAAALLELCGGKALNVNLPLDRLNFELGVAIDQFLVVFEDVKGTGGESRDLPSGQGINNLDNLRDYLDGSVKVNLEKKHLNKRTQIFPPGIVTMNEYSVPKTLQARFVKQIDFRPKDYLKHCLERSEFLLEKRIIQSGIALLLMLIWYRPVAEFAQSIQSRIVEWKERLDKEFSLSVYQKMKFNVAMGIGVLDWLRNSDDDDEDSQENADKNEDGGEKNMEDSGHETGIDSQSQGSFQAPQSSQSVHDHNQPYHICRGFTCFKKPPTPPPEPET

inhibition, inactive:
CC(C)CC(=O)Nc1ccnn1C1CCN(C(=O)c2ccc(F)cc2Cl)CC1 0.42%, O=C(NNC(=O)c1ccco1)c1ccc(NS(=O)(=O)c2cccs2)cc1 9.88%, COc1ccc(NC(=O)c2sc(SC)nc2N)cc1 3.33%, COc1ccc(NC(=O)c2sc(SCc3ccccc3)nc2N)cc1 1.41%, CC(=O)Nc1ccc2nc(CN3CCN(CC=C(C)C)C(CCO)C3)ccc2c1 (stereo not drawn) 5.4%, COc1ccc(C(=O)NNC(=O)C(=O)NC(C)c2ccccc2)cc1OC (stereo not drawn) -0.06%, O=C(O)c1ccc2c(c1)C(c1ccccc1)OC2=O (stereo not drawn) 11%, COc1ccccc1CC(=O)Nc1ccc(-c2nnc(-c3ccco3)o2)cc1 5.22%, CCOc1ccc(CCNC(=O)c2cccc(S(=O)(=O)N3CCCC3)c2)cc1OCC 2.19%, COc1ccc2c(c1)c(=O)oc1cc(O)ccc12 10.3%, O=c1cc(O)c2ccc(O)cc2o1 4.04%, COc1ccc2c(c1)oc(=O)c1ccccc12 2.39%, Cc1cc(=O)oc2cc(O)ccc12 17.8%, Clc1ccccc1N1CCN(Cc2c[nH]c3ccccc23)CC1 1.73%, O=C(Cn1nnc(-c2ccccc2)n1)Nc1ccccc1N1CCOCC1 -3.12%, COC(=O)c1ccc2c(c1)C(C)(C)C(/C=C/c1ccccc1O)=[N+]2C 21.7%, C[N+]1=C(/C=C/Nc2ccccc2Cl)C(C)(C)c2ccccc21 21.8%, O=C(NCc1ccco1)c1sc(=S)n2c1[nH]c(=O)c1ccccc12 23.2%, O=C(NC1CCCCC1)c1sc(=S)n2c1[nH]c(=O)c1ccccc12 6.27%, Cc1ccc(N(C(=O)c2csnn2)C(C(=O)NC2CCCCC2)c2ccccn2)cc1C (stereo not drawn) 4.41%, [O-][n+]1c2ccccc2cc2ccccc21 3.6%, CCCCC[n+]1cccc2c3ccccc3ccc21 5.51%, Cc1ccc2ccccc2[n+]1CCCS(=O)(=O)[O-] 5.88%, CCCCCCCCCC[n+]1cccc2c3ccccc3ccc21 23.8%, CN(C)C(=O)c1ccc(-c2nnc(NCc3ccccc3)c3ccccc23)cc1 17.7%, CCOC(=O)c1c(S(=O)(=O)NCC(=O)Nc2ccc(F)cc2)c(C)n(C)c1C 2.6%, CCOc1ccccc1NC(=O)Cn1c(=O)c(OCC)nc2cnccc21 13.5%, COc1ccc(C2CC(=O)N3CN(c4ccccc4F)CSC3=C2C#N)cc1OC (stereo not drawn) 51.3%, COc1ccc2ccccc2c1C1CC(=O)N2CN(C)CSC2=C1C#N (stereo not drawn) 28.9%, COc1ccc(Br)cc1C1CC(=O)N2CN(Cc3ccccc3)CSC2=C1C#N (stereo not drawn) 35% and 18.8%, CN1CSC2=C(C#N)C(c3cccc(OCc4ccccc4)c3)CC(=O)N2C1 (stereo not drawn) 43.1%, Cc1cccc(C(=O)N2CC3(C)CC2CC(C)(C)C3)c1 (stereo not drawn) 3.07%, O=C(c1cccc([N+](=O)[O-])c1)c1ccc2c(c1)OCCOCCOCCOCCO2 7.91%, Cc1cccc(N2CCN(C(=O)CCCn3c(=O)c4cccn4c4cccnc43)CC2)c1C 9.66%, CCN1CCN(C(=O)C2=CC(c3ccc(C)cc3)=NS(=O)(=O)N2C)CC1 16.5%, CCN1C(=O)N[C@@H](CCc2ccccc2)[C@@H](C(=O)OC)[C@H]1C 23.2%, COc1cccc(NC(=O)CSCC(=O)Nc2ccccc2)c1 13.8%, CC(=O)Nc1ccc(N2CCCC2)cc1 0.723%, CCC(=O)Nc1ccc(N2CCCCC2)cc1 34.9%, CC(=O)Nc1ccc(N2CCN(C(C)=O)CC2)cc1 27.6%, O=C(CN1CCCCC1)Nc1ccc(N2CCCCCC2)cc1 31.6%, CNC(=O)C12CC3CC(CC(Cl)(C3)C1)C2 11.2%, O=C(CC(C(=O)O)c1cccc(Br)c1)c1ccc(Cl)cc1 (stereo not drawn) 9.51%, Nc1cccc2cnccc12 3.43%, N#Cc1cccc2cnccc12 7.69%, O=C(CSc1ccc(-c2ccccc2)nn1)c1cccs1 3.38%, Cc1nonc1OCCNCc1c(C(=O)N(C)C)nc2ccc(Cl)cn12 6.84%, Cc1ccc(N/N=C/C=C/c2ccco2)cc1 12.9%, S=c1[nH]nc(-c2ccncc2)n1/N=C/C=C/c1ccco1 28.8%, S=c1[nH]nc(-c2ccc(Cl)cc2)n1/N=C/c1ccco1 35.9%, C(/C=C/c1ccco1)=N/N1CCN(c2ccccc2)CC1 7.94%, O=C1OC(c2ccc(Cl)cc2)=N/C1=C\C=C\c1ccco1 58.1%, C(=C\c1ccco1)/C=N/n1cnnc1 21.7%, Cc1ccccc1-n1nc2c(c1NC(=O)c1ccc3c(c1)OCO3)CS(=O)(=O)C2 5.82%, CC(=O)Nc1ccc(N(C(=O)c2ccccn2)C(C(=O)NC2CCCCC2)c2ccc(F)cc2)cc1 (stereo not drawn) 5.17%, Cc1ccc2[nH]c(=O)c(C(c3nnnn3C(C)(C)C)N(Cc3ccco3)CC3CCCO3)cc2c1 (stereo not drawn) 9.73%, Cc1occc1C(=O)Nc1sc2c(c1C(N)=O)CCC(C(C)(C)C)C2 (stereo not drawn) 16.6%, COc1cc(OC)c(N(C)S(=O)(=O)c2cccc(C(=O)OCc3c(C)noc3C)c2)cc1Cl 5.27%, Cc1ccc(N2C(=O)C3CCC(C)(C2=O)C3(C)C)cc1 (stereo not drawn) 1.07%, O=C(Cn1cnc2ccccc2c1=O)Nc1nc2ccccc2s1 4.55%, Cc1nnsc1C(=O)N1CCCC(C(=O)c2ccc(C(F)(F)F)cc2)C1 (stereo not drawn) -2.34%, Cc1cccc(OCC(=O)N2CCN(c3nnc(-c4ccccc4)c4ccccc34)CC2)c1 12.7%, CCn1cc(C(=O)NCC(C)C)c(=O)c2cc(F)c(N3CCN(C)CC3)cc21 15.3%

Reference: PubChem BioAssay AID1903 (Southern Research Specialized Biocontainment Screening …, 2009)
